Peg3 prom inh – inhibitors of Peg3 promoter; HeLa PEG-Prom luciferase reporter, luminescence, overnight; inhibition, % at 20 µM; 1.7% of 360,000 active; AID 588405;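 active means inhibition of at least 50% at 20 µM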
MITF TRPM1 inh – reduces MITF-dependent TRPM1 promoter luciferase signal. SK-MEL-5 TRPM1 promoter luciferase, 24 h. inhibition, % at 12.5 µM. 0.83% of 330,000 active;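 active means mean inhibition across replicates of 60% or more, whatever share of single replicates reaches that level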
CF NFkB inh – blocks PAF-induced NF-kB reporter in cystic fibrosis cells. inhibition, % at 5 µM. KKLEB NF-kB-GFP reporter, GFP fluorescence overnight. 0.86% of 360,000 active;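 active means at least 50% inhibition at 5 µM, scaled per plate between neutral and stimulator controls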;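 further: PAF is a Pseudomonas aeruginosa culture filtrate used as stimulus; plate controls were PAF-stimulated DMSO wells for no effect and unstimulated DMSO wells for full effect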
HIF-2a inh – blocks HIF-2a reporter activity. 786-0 RCC cells HIF-2a reporter, luciferase luminescence, overnight. inhibition, % at 18.8 µM. 0.72% of 360,000 active;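 active means inhibition of the luminescence signal of 40% or more relative to plate controls, in a single-dose primary screen at 18.75 µM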
CHOP inh – blocks CHOP induction under ER stress; CHO-K1 CHOP-promoter luciferase, tunicamycin-induced, 15-18 h; inhibition, % at 10 µM; 3.8% of 220,000 active; AID 2732;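 active means compounds that reduced the stress-induced luciferase reporter signal by more than about 70% of percent inhibition, limit read from the data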;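 further: 0% = tunicamycin plus vehicle and 100% = wells without tunicamycin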
KKLEB tox – reduces viability of KKLEB cystic fibrosis airway cells; KKLEB CF airway cells viability, ATPlite luminescence, overnight; active compounds read low; cells stimulated with P. aeruginosa culture filtrate; activity change (cytotoxicity), % at 5 µM; 0.36% of 360,000 active;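 active means corrected activity change at or below -50% at 5 µM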
Numbers without * were called inactive. A selection: hits, their analogues and other compounds. The true share with any hit is near 4.3%.

CN(C)c1ccc(-c2nc3cc(N)ccc3o2)cc1 was read as Peg3 prom inh -27.0, MITF TRPM1 inh 6.7, CF NFkB inh -10.4, HIF-2a inh -53.9 and KKLEB tox -60.1*.
CC(O)(CC(=O)CC(=O)c1ccccc1)c1ccccc1 (stereo unspecified) was read as Peg3 prom inh 52.4*, MITF TRPM1 inh 10.3, CF NFkB inh -10.5, HIF-2a inh 3.4 and KKLEB tox 0.3.
Screening COc1ccc(NC(=O)c2cc(S(=O)(=O)N3CCc4ccccc43)cn2C)cc1 returned Peg3 prom inh 27.1, CF NFkB inh 6.8, HIF-2a inh -4.5 and KKLEB tox 10.8.
C=C(C)COc1ccc(-c2nc(N)nc(C)c2-c2ccc(OC)cc2)c(O)c1 was read as Peg3 prom inh 11.5, MITF TRPM1 inh 3.9, CF NFkB inh -11.5, HIF-2a inh 0.9, CHOP inh 92.0* and KKLEB tox 9.7.
`N=c1n(CC(=O)O)c2ccccc2n1Cc1ccccc1Cl` gave Peg3 prom inh 16.3, MITF TRPM1 inh -2.9, CF NFkB inh -6.1, HIF-2a inh 5.9, CHOP inh 11.6 and KKLEB tox 3.2.
Screening COc1cc([N+](=O)[O-])cc(/C=N/NC(=O)c2ccc(C)nc2)c1O returned Peg3 prom inh 5.7, MITF TRPM1 inh 0.9, CF NFkB inh -3.6, HIF-2a inh 4.6, CHOP inh 11.9 and KKLEB tox 0.0.
Screening CC(=O)NCCC1CCCCN1Cc1nc(Cc2cccc(C(F)(F)F)c2)no1 (stereo unspecified) returned Peg3 prom inh 10.5, MITF TRPM1 inh 8.1, CF NFkB inh -1.1, HIF-2a inh 13.0, CHOP inh 18.0 and KKLEB tox 13.0.
CCCC(=O)c1ccc(N2CCN(C(=O)c3ccccc3Br)CC2)c(F)c1 was read as Peg3 prom inh 20.7, MITF TRPM1 inh 3.9, CF NFkB inh 17.7, HIF-2a inh 15.8, CHOP inh 74.1* and KKLEB tox -19.6.
For CN(CC(=O)Nc1ccc(F)c(F)c1F)c1cnccn1 the results were CHOP inh 74.3*.
CC[C@]12c3[nH]c4cc(CCC(=O)N(C)C)ccc4c3CCN1C(=O)[C@@H](CC(=O)NC/C=C(\C)CCC=C(C)C)C[C@@H]2C(=O)N1CCN(C(=O)C2CC2)CC1 was read as Peg3 prom inh 5.5, MITF TRPM1 inh 24.6, CF NFkB inh -42.5, HIF-2a inh -1.1 and KKLEB tox 14.2.
For COc1ccc(N2C(=O)C(Cl)=C(Oc3cccc(OC)c3)C2=O)cc1 the results were Peg3 prom inh 106.6*, MITF TRPM1 inh 24.3, CF NFkB inh 11.5, HIF-2a inh 93.2*, CHOP inh 106.1* and KKLEB tox 3.7.
For CC[C@]12c3[nH]c4ccc(Cl)cc4c3CCN1C(=O)[C@@H](CC(=O)NCc1cccc(C(F)(F)F)c1)C[C@@H]2C(=O)N1CCN(C(=O)C2CC2)CC1 the results were Peg3 prom inh 52.4*, MITF TRPM1 inh 8.3, CF NFkB inh -14.2, HIF-2a inh -3.3 and KKLEB tox 0.2.
Screening COc1cc(/C=C(\C#N)c2nc3ccccc3s2)ccc1OCC(=O)Nc1ccccc1 returned Peg3 prom inh 22.1, MITF TRPM1 inh 8.0, CF NFkB inh 21.4, HIF-2a inh -0.8, CHOP inh 50.3 and KKLEB tox -23.3.
Cc1cc(NC(=O)CCCSc2nc(-c3ccco3)cc(C(F)(F)F)n2)no1 was read as Peg3 prom inh 23.6, MITF TRPM1 inh -1.3, CF NFkB inh 6.1, HIF-2a inh 3.5, CHOP inh 87.9* and KKLEB tox -9.0.
CCN1CCN(c2ncnc3c2c(-c2ccccc2)cn3-c2ccc(F)cc2)CC1 was read as Peg3 prom inh 17.8, MITF TRPM1 inh -1.5, CF NFkB inh 5.8, HIF-2a inh 25.2, CHOP inh -11.5 and KKLEB tox -3.0.
`O=c1[nH]c(SCc2nc3c(cnn3-c3ccccc3)c(=O)[nH]2)nc2ccccc12` gave Peg3 prom inh -251.9, MITF TRPM1 inh -17.0, CF NFkB inh -7.9, HIF-2a inh -255.5, CHOP inh 29.3 and KKLEB tox 6.5.
COc1cc(-c2nc3ccccc3s2)ccc1O was read as Peg3 prom inh -179.5, MITF TRPM1 inh -12.6, CF NFkB inh -23.6, HIF-2a inh -216.3, CHOP inh 15.1 and KKLEB tox 0.1.
CCCC(=O)N1CCC1(C)C(=O)NS(=O)(=O)c1ccccc1Cl (stereo unspecified) was read as Peg3 prom inh 6.2, CF NFkB inh -2.5, HIF-2a inh 14.3 and KKLEB tox -1.2.
For COc1ccc(-c2nnc(NC(=O)c3ccc(S(=O)(=O)N4CCCc5ccccc54)cc3)o2)cc1 the results were Peg3 prom inh 53.5*, MITF TRPM1 inh 30.4, CF NFkB inh 5.0, HIF-2a inh 19.4, CHOP inh 16.9 and KKLEB tox -3.4.
Screening COC(=O)c1sc(NC(=O)CSc2nnnn2-c2cccc(OC)c2)nc1C returned Peg3 prom inh -0.3, MITF TRPM1 inh 2.0, CF NFkB inh -1.7, HIF-2a inh 7.3, CHOP inh 55.5 and KKLEB tox -1.0.
Screening O=C1OC(c2ccccc2)=N/C1=C\C=C\c1ccccc1[N+](=O)[O-] returned Peg3 prom inh 8.0, MITF TRPM1 inh -6.4, CF NFkB inh 2.7, HIF-2a inh 11.3, CHOP inh 70.7* and KKLEB tox -1.6.
For COCCCNC(=O)C[C@@H]1C[C@@]2(C(=O)OC)CC(C)(C)CC=C2N(Cc2ccc3c(c2)OCO3)C1=O the results were HIF-2a inh 0.1.
Screening COc1cccc(/C=C2/Sc3ccc(C(=O)NCCN4CCCC4)cc3NC2=O)c1 returned Peg3 prom inh 90.7*, MITF TRPM1 inh 85.0*, CF NFkB inh 7.7, HIF-2a inh 11.6 and KKLEB tox -5.5.
For Cc1ccc(/C(N)=N/OC(=O)c2ccc(C)cc2Cl)cc1 the results were Peg3 prom inh -84.3, MITF TRPM1 inh 14.5, CF NFkB inh -6.7, HIF-2a inh -65.3, CHOP inh -4.8 and KKLEB tox -63.6*.
Screening COc1cc(C(=O)NCc2ccc(-c3nc4ccccc4o3)cc2)cc(OC)c1OC returned Peg3 prom inh -11.9, MITF TRPM1 inh -16.0, CF NFkB inh 17.7, HIF-2a inh -44.0, CHOP inh 70.9* and KKLEB tox -7.4.
Screening O=C1SC(SCc2ccccc2Cl)=N/C1=C\c1ccc(C(=O)O)cc1 returned Peg3 prom inh 0.1, MITF TRPM1 inh 10.2, CF NFkB inh 6.2, HIF-2a inh 12.7, CHOP inh 82.0* and KKLEB tox 4.3.
Screening Cc1ccc(C(=O)N/N=C2\SCC(=O)N2c2cc(C)ccc2C)cc1 returned Peg3 prom inh -93.3, MITF TRPM1 inh -16.2, CF NFkB inh -0.2, HIF-2a inh -55.3, CHOP inh 75.3* and KKLEB tox 2.3.

Assay outcomes: PubChem, several laboratories
